The record followed here is PubChem BioAssay (NCATS).

Results filed as inconclusive are left out. Active and inactive are the calls of the source. Unless noted, calls follow the shape of the full dose curve.

For test [1], the target named is Androgen receptor (Homo sapiens) (UniProt P10275). The experiment in a line: qHTS assay for small molecule antagonists of androgen receptor signaling (AID 588516; active = well fitted curve in the direction sought with a large enough effect in the signal ratio, with a control signal flat, not every such curve was filed as active; the % refers to the signal ratio; also: % is scaled to controls: 0 for no effect and ±100 for the full control effect). The method in brief: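 AR-UAS-bla-GripTite HEK 293 cells (2000/well, 5 h at 37 C) received compound titrations, then R1881 at 10 nM final; after 16 h at 37 C, CCF4 dye 2 h RT, beta-lactamase fluorescence read; IC50 from Hill fits.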

The target of test [2] is Glucocorticoid receptor (Homo sapiens) (UniProt P04150). Description: qHTS assay for small molecule agonists of glucocorticoid receptor signaling (AID 588532; active = well fitted curve in the direction sought with a large enough effect in the signal ratio, with a control signal flat; the % refers to the signal ratio;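 also: 100% = dexamethasone at 0.1 µM and 0% = DMSO only wells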). Conditions: HeLa MMTV-bla, beta-lactamase ratio, agonist, 18 h; stronger effect = higher value; percent of dexamethasone control, DMSO zero. The method, boiled down:
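Titration series, up to 92 uM, applied to GRE-bla HeLa cells for 18 h at 37 C. Detection by CCF4 FRET substrate after 2 h at RT.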
(In general: Quantitative high-throughput screening tests each substance at several concentrations.)

The target is the same in test [3]. Description: qHTS assay for small molecule antagonists of glucocorticoid receptor signaling (AID 588533; active = well fitted inhibition curve with a large enough effect in the signal ratio, with a control signal flat, not every such curve was filed as active; the % refers to the signal ratio;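 also: cells stimulated with 2 nM dexamethasone as agonist; % is scaled to controls: 0 for no effect and ±100 for the full control effect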). The method in brief: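 Antagonist-mode qHTS: compound titrations added to GRE-bla HeLa cells, then dexamethasone 2 nM final; 18 h, 37 C. CCF4 FRET fluorescence normalized to dexamethasone and DMSO; IC50 from Hill fit.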
Test [4] addresses Peroxisome proliferator-activated receptor gamma (Homo sapiens) (UniProt P37231). Description: qHTS assay for small molecule agonists of peroxisome proliferator-activated receptor gamma signaling (AID 588536; active = well fitted curve in the direction sought with a large enough effect in the signal ratio, with a control signal flat, not every such curve was filed as active; the % refers to the signal ratio;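 also: 0% = DMSO basal wells and 100% = rosiglitazone at 2 µM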). The method in brief: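 Beta-lactamase reporter read-out: CCF4 fluorescence (ex 405, em 460/530 nm) after 2 h at RT. HEK293 GeneBLAzer cells were treated for 16 h at 37 C. Hill fits gave EC50 and efficacy versus 2 uM rosiglitazone (100%) and DMSO (0%).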

Test [5] has the same target. The experiment in a line: qHTS assay for small molecule antagonists of peroxisome proliferator-activated receptor gamma signaling (AID 588537; active = well fitted inhibition curve with a large enough effect in the signal ratio, with a control signal flat, not every such curve was filed as active; the % refers to the signal ratio;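 also: reporter cells co-stimulated with 50 nM rosiglitazone agonist during compound treatment; % of control where 0% means no effect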). The method in brief: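 HEK293 cells, PPAR-gamma-UAS-bla, 3000/well. Pre-incubation 6-6.5 h, 37 C. Compound titration with rosiglitazone 50 nM final, 16 h. CCF4 dye, 2 h RT, dual-emission fluorescence.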
A short description of test [6]: qHTS assay for small molecule agonists of retinoid X receptor alpha signaling (AID 588544).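 As to activation: 0% = DMSO basal wells and 100% = reference agonist.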 Conditions: HEK293T RXRa-UAS-bla, beta-lactamase reporter, 18 h; 530 nm emission.
Test [7] concerns the target Retinoic acid receptor RXR-alpha (Homo sapiens) (UniProt P19793). Described as above.
The target in test [8] is Thyroid hormone receptor beta (Homo sapiens) (UniProt P10828). Description: qHTS assay for small molecule agonists of thyroid hormone receptor beta signaling (AID 588545). The method, boiled down:
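In this cell-based screen, titrated compounds act on HEK 293 cells held in medium with 2% charcoal/dextran FBS, NEAA and pyruvate for 18 hrs at 37 C. Responses are expressed relative to T3 (10 nM) as 100% and basal DMSO as 0%.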

Test [9] in a line: qHTS assay for small molecule antagonists of retinoid X receptor alpha signaling (AID 588546; active = well fitted inhibition curve with a large enough effect in the signal ratio, with a control signal flat, not every such curve was filed as active; the % refers to the signal ratio;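 also: cells stimulated with 9-cis-retinoic acid as agonist; % is scaled to controls: 0 for no effect and ±100 for the full control effect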). Conditions: HEK293T RXRa-UAS-bla, beta-lactamase ratio, antagonist mode; measured here: W530 green channel, cytotoxicity proxy. The method in brief:
(§1)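 Beta-lactamase reporter inhibition, read as CCF4 fluorescence ratio (ex 405, em 460/530 nm) after 2 h at RT. HEK293T UAS-bla cells, 2500/well, were stimulated with 9-cis-RA at 500 or 100 nM final alongside test compound for 18 h at 37 C.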

For test [10], the target named is Retinoic acid receptor RXR-alpha (Homo sapiens) (UniProt P19793). The test is described as above. Conditions: HEK293T RXRa-UAS-bla, beta-lactamase ratio, antagonist mode. The method, boiled down:
as §1

Test [11] has as its target Thyroid hormone receptor beta (Homo sapiens) (UniProt P10828). The experiment in a line: qHTS assay for small molecule antagonists of thyroid hormone receptor beta signaling (AID 588547; active = well fitted inhibition curve with a large enough effect in the signal ratio, with a control signal flat, not every such curve was filed as active; the % refers to the signal ratio;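 also: cells stimulated with 0.4 nM T3 agonist during compound exposure; series mostly up to about 77 µM; % is scaled to controls: 0 for no effect and ±100 for the full control effect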). Conditions: TR-UAS-bla HEK293, beta-lactamase ratio, antagonist mode, 18 h. The method, boiled down:
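TR-UAS-bla GripTite HEK293 cells in 2% charcoal/dextran FBS medium were preincubated 4 h at 37 C, given compound (0.59 nM to 92 uM) plus 0.4 nM T3 (final) for 18 h, then CCF4 for 2 h at RT; Hill fit gave IC50.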

Test [12] has as its target Voltage-gated inwardly rectifying potassium channel KCNH2 (Homo sapiens) (UniProt Q12809). Description: qHTS Assay for Small Molecule Inhibitors of the Human hERG Channel Activity (AID 588834; active = well fitted inhibition curve with a large enough effect;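 also: top concentration of the series differs between compounds; % is scaled to controls: 0 for no effect and ±100 for the full control effect; lower thallium flux fluorescence means stronger hERG block; nearly all actives have a fitted effect of over 50% in size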). The method in brief: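 In hERG-transduced U2OS cells, dye-loaded for 1 hr at room temperature in dark, test compounds incubated 10 min at 37 °C before thallium stimulation. AC50 values derived by Hill modelling of concentration-response.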

A short description of test [13]: qHTS assay for small molecule agonists of the antioxidant response element (ARE) signaling pathway (AID 651741; active = well fitted activation curve with a large enough effect in the signal ratio; the % refers to the signal ratio; also: % of control where 0% means no effect). The method, boiled down:
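Beta-lactamase reporter expression driven by the antioxidant response element in HepG2 cells was detected by fluorescence with LiveBLAzer B/G FRET substrate (2 h, room temperature) following 16 h compound treatment at 37 C.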

The nature of test [14]: qHTS assay for small molecule activators of the p53 signaling pathway (AID 651743; active = well fitted activation curve with a large enough effect in the signal ratio, not every such curve was filed as active; the % refers to the signal ratio; also: series mostly up to about 92 µM; % of control where 0% means no effect). Conditions: HCT-116 p53RE-bla, beta-lactamase FRET ratio, 16 h; stronger effect = higher value. The method, boiled down:
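Here HCT-116 cells with an integrated p53-responsive beta-lactamase gene were incubated with compounds (16 hours, 37 C) after a 5-hour plating period; beta-lactamase activity was detected as fluorescence intensity via B/G FRET substrate.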

The target of test [15] is Bile acid receptor (Homo sapiens) (UniProt Q96RI1). The experiment in a line: qHTS assay for small molecule antagonists of farnesoid X receptor signaling (AID 588526). Also: % is scaled to controls: 0 for no effect and ±100 for the full control effect. The method in brief:
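Concentration-response titrations were fitted to the Hill equation for half-maximal inhibition and maximal response, with data normalised to 50 uM chenodeoxycholic acid and DMSO control wells. Cells: FXR-UAS-bla HEK293T, dialyzed FBS.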

The target of test [16] is Vitamin D3 receptor (Homo sapiens) (UniProt P11473). Description: qHTS assay for small molecule antagonists of vitamin D receptor signaling (AID 588541). The method, boiled down: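 VDR-UAS-bla HEK293T cells (2000/well, 2% charcoal-stripped FBS) were treated with titrated compounds plus 1-alpha,25-dihydroxyvitamin D3 (50 nM or 3 nM final) for 16 h at 37 C. CCF4 beta-lactamase fluorescence was read; Hill fits gave IC50.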

Test [17] shares this target. Description: qHTS assay for small molecule agonists of vitamin D receptor signaling (AID 588543).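 Also: 0% = DMSO basal and 100% = reference agonist control.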 The method, boiled down: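 GeneBLAzer VDR-UAS-bla HEK293T cells in 2% charcoal-stripped FBS medium were dosed with compound titrations for 16 h at 37 °C; CCF4 β-lactamase readout (405 nm ex, 460/530 nm em). EC50 and efficacy from Hill fits, normalized to 50 nM calcitriol (100%) and DMSO (0%).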

Test [18] can be described thus: qHTS assay for small molecule activators of the nuclear factor-kappa B (NF-kB) signaling pathway (AID 651749; active = well fitted activation curve with a large enough effect in the signal ratio; the % refers to the signal ratio; also: series mostly up to about 77 µM; % of control where 0% means no effect). Conditions: NF-kB-bla ME-180 cells, beta-lactamase FRET ratio, 16 h; stronger effect = higher value. The method in brief:
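Beta-lactamase reporter expression, controlled by NF-kB response elements in ME-180 cells, was quantified fluorometrically via FRET disruption; cells at 2,000/well had been incubated with 23 nL test compound for 16 hr.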

Test [19] can be described thus: qHTS assay for small molecule antagonists of peroxisome proliferator-activated receptor delta signaling (AID 588535; active = well fitted inhibition curve with a large enough effect in the signal ratio, with a control signal flat, not every such curve was filed as active; the % refers to the signal ratio;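 as to max response: cells co-treated with a PPAR-delta agonist as stimulator during compound exposure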). Conditions: HEK293T PPARd-UAS-bla, beta-lactamase FRET ratio, 18 h; 460 nm channel. The method in brief: (§2)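 Compounds tested in titration on PPAR-delta-UAS-bla HEK293T cells grown in charcoal/dextran-stripped serum (2%); beta-lactamase activity read via CCF4 emission at 460 and 530 nm.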

Test [20] concerns the target Peroxisome proliferator-activated receptor delta (Homo sapiens) (UniProt Q03181). The description is as above. The method, boiled down:
as §2

Sequence of Peroxisome proliferator-activated receptor gamma (Homo sapiens) (P37231 whole entry, looked up): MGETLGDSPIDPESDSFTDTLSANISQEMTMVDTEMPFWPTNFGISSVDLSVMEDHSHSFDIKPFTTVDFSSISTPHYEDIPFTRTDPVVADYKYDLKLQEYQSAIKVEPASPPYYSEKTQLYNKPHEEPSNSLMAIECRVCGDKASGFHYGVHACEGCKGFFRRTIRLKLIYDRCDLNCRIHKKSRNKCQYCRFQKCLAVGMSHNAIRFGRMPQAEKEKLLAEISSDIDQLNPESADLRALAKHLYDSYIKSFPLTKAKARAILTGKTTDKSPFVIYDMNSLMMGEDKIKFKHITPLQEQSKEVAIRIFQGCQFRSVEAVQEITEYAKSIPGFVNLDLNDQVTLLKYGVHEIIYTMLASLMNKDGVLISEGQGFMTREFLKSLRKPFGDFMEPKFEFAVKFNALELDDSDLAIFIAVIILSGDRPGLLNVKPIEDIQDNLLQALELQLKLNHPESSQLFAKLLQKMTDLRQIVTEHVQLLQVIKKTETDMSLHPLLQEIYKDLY
Sequence of Thyroid hormone receptor beta (Homo sapiens) (P10828 whole entry, looked up): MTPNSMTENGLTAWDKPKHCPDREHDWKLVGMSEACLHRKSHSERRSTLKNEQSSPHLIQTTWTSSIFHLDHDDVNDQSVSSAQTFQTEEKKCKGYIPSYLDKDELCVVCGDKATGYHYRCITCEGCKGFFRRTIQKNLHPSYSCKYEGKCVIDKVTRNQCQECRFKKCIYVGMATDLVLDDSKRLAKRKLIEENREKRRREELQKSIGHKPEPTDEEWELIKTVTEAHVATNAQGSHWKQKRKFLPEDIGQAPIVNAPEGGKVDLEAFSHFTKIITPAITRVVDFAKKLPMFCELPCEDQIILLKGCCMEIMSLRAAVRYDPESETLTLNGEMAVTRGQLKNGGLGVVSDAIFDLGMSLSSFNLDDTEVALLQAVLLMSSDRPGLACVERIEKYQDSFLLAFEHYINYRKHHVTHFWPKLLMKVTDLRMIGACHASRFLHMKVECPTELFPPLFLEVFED
Sequence of Voltage-gated inwardly rectifying potassium channel KCNH2 (Homo sapiens) (Q12809 whole entry, looked up): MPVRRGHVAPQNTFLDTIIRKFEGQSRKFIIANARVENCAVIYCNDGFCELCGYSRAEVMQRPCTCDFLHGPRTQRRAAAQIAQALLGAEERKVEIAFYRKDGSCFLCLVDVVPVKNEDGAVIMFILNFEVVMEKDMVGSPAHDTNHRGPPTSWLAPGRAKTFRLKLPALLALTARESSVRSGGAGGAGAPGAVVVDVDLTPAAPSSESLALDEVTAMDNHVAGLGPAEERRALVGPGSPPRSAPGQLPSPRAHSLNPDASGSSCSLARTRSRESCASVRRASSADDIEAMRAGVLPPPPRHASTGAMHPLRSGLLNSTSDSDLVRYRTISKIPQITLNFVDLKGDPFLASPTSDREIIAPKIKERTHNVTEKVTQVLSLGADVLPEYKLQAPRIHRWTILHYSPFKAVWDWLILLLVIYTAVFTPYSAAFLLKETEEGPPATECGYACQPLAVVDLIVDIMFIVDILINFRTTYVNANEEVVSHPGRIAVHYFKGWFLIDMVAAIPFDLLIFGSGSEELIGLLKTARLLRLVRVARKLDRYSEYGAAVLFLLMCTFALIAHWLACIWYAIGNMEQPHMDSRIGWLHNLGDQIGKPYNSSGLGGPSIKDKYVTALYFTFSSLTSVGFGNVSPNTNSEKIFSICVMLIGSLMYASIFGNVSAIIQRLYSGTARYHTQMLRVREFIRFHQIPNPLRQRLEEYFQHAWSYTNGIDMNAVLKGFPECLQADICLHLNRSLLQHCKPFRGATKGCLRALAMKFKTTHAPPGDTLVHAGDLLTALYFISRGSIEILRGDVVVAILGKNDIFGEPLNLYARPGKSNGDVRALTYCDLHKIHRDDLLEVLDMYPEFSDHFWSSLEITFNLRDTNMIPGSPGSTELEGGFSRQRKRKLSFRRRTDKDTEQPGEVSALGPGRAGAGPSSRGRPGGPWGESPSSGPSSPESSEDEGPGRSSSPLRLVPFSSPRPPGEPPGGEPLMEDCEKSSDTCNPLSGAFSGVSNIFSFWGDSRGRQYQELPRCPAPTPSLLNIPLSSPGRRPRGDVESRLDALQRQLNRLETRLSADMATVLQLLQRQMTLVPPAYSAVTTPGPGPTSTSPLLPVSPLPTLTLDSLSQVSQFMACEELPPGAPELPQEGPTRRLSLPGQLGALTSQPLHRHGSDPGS
Sequence of Androgen receptor (Homo sapiens) (P10275 whole entry, looked up): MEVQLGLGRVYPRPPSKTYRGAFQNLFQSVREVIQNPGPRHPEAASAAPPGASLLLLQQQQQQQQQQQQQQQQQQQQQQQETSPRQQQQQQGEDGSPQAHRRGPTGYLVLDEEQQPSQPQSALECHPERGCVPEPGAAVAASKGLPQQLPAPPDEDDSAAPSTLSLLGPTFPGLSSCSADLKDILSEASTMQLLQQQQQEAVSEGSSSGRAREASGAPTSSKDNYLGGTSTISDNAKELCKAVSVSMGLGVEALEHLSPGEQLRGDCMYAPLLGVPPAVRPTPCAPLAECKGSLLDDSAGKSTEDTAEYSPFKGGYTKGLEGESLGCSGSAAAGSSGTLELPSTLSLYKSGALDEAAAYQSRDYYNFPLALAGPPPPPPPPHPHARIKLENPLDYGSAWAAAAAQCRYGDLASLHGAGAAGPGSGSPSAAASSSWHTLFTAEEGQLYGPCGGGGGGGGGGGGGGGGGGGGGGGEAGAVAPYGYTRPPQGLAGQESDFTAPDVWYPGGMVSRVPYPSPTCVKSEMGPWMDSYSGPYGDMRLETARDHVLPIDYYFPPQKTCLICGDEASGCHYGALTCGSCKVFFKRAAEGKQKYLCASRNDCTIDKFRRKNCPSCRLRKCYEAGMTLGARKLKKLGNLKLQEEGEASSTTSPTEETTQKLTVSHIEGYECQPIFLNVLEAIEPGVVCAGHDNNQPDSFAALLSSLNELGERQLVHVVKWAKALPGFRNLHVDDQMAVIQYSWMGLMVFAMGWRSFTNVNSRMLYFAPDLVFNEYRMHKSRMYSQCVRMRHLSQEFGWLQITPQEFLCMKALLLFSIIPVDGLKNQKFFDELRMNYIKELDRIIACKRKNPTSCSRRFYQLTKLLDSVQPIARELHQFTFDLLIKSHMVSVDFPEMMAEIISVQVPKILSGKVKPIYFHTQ
Sequence of Peroxisome proliferator-activated receptor delta (Homo sapiens) (Q03181 whole entry, looked up): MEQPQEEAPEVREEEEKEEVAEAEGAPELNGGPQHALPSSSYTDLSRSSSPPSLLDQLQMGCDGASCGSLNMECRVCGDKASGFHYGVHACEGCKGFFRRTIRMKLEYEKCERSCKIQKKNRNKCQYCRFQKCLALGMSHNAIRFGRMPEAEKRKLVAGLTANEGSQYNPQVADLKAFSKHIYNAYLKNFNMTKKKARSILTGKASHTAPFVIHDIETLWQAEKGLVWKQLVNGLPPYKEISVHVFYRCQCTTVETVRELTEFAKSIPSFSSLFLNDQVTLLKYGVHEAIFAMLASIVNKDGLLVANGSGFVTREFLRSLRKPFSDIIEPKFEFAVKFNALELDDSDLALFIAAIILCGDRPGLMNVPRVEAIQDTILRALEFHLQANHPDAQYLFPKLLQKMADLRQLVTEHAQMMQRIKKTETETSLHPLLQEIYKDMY
Sequence of Glucocorticoid receptor (Homo sapiens) (P04150 whole entry, looked up): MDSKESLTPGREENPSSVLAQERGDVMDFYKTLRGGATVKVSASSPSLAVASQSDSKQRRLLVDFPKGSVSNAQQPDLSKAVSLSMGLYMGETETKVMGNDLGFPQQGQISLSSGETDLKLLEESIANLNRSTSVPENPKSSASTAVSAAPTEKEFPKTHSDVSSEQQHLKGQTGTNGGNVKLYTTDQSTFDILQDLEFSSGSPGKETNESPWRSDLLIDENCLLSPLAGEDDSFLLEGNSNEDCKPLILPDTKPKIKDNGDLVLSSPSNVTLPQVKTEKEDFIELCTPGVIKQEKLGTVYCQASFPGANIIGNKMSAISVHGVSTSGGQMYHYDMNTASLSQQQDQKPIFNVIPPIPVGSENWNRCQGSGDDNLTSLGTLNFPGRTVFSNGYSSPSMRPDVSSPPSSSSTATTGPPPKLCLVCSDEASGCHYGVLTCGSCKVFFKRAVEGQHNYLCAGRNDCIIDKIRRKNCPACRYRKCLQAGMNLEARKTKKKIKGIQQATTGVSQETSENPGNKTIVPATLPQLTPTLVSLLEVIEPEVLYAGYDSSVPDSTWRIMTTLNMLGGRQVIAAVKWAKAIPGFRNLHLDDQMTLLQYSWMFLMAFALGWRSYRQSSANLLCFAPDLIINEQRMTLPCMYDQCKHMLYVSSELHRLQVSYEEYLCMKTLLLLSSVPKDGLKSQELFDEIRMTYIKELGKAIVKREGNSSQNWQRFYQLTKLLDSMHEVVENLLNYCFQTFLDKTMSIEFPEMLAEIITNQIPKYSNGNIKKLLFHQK
Sequence of Vitamin D3 receptor (Homo sapiens) (P11473 whole entry, looked up): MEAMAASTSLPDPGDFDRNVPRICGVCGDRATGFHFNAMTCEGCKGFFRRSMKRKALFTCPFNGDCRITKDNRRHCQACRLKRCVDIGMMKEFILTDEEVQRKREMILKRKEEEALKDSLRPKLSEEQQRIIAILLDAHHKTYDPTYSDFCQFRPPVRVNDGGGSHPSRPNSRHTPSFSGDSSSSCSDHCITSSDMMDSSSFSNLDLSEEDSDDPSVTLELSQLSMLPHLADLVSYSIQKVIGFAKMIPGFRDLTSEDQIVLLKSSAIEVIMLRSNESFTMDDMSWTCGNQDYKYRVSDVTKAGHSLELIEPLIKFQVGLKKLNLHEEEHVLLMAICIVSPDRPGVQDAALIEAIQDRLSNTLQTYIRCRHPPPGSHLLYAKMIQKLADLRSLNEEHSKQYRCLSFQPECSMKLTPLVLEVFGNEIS

Consider `O=[N+]([O-])c1cc(C(F)(F)F)ccc1Cl`, for which the call in test [1], in [3], in [4], in test [5], in test [7] and in [8] was inactive. For the same molecule, the figures for the activation in test [2] and in test [14] were -0.113% (inactive) and -0.0124% (inactive), respectively. The max response in [6] is -4.02%; in test [9], -1.67%; in [10], -6.84% (inactive). The activity change % (negative = inhibition) in test [11] is -5.36% (inactive). The Potency entry in test [12] and in [13] was “inactive” each time.
As to `CC(C)c1ccccc1`, the outcome in test [1], in test [15], in test [3], in [4], in [5] and in test [16] was inactive. Besides, the result in test [17], in [7] and in [8] was inactive. Moreover, the activation was -12.7% (inactive) in test [2], 0.723% (inactive) in test [14] and -1.2% (inactive) in [18]. For the same molecule, the max response in [6] was -7.95%; in test [9], 7.79%; in test [10] it was 6.96% (inactive). In [11], the activity change % (negative = inhibition) is 6.43% (inactive). Further, in test [13], the Potency entry is “inactive”.
In the case of `O=Cc1ccc(Cl)cc1`, the result in [1], in [4], in test [5], in test [16], in test [17] and in [8] was inactive. In addition, the max response in test [19] was 7.54%; in [6], -8%; in [9], -0.849%; in [10], -5.61% (inactive). Moreover, the Potency entry in test [20] and in [12] was “inactive” in each case. The activation in test [14] was -0.245% (inactive).
For the molecule `O=C1CCCCC1`, the outcome in test [1], in test [4], in test [16], in [17], in test [7] and in test [8] was inactive. Also, the max response in [19] was 1.87%; in [6], -9.55%; in test [9] it was -8.36%; in [10] it was -0.633% (inactive). The Potency result in test [20], in [12] and in [13] was “inactive” throughout. In addition, the activity change % (negative = inhibition) in [11] is -11.2% (inactive). For the same molecule, the activation in [18] is -1.28% (inactive).
On to `BrC(Br)C(Br)Br`, for which the molecule was classed as inactive in test [1], in [4], in [5], in test [16], in [17] and in test [7]. The result in [8] was inactive. The activation is -1.02% (inactive) in test [2], -2.69% (inactive) in [14] and 2.53% (inactive) in test [18]. The max response was -3.11% in test [19], -10.8% in test [6] and -6.63% in test [9]. Further, the Potency result in test [20] and in test [12] was “inactive” each time. Besides, the activity change % (negative = inhibition) in [11] is 0.66% (inactive).
On to `Cc1ccc(C)o1`, for which the result in test [15], in test [3], in [4], in test [16], in [17] and in [7] was inactive. Besides, in test [8], the molecule was classed as inactive. Besides, the activation in test [2] was -6.27% (inactive); in test [14], -6.1% (inactive). The max response was -8.16% in test [19], 16.3% in test [6], 5.87% in [9] and -4.44% (inactive) in [10]. Also, the Potency result in test [20], in test [12] and in test [13] was “inactive” each time. Moreover, the activity change % (negative = inhibition) in test [11] is -3.98% (inactive).
On to `CCCC(C)CO` (configuration not stated), for which the result in test [1], in test [3], in [4], in [5], in [7] and in test [8] was inactive. Further, the max response is -16% in [19], -14.8% in test [6], 5% in test [9] and -5.45% (inactive) in test [10]. Moreover, the Potency result in test [20] and in [12] was “inactive” each time. In test [11], the activity change % (negative = inhibition) was 6.59% (inactive). In addition, the activation in [14] was 0.0206% (inactive); in test [18], -0.126% (inactive).
Turning to `ClCCl`, the call in [1], in test [4], in test [16], in [17], in [7] and in test [8] was inactive. In addition, the activation in [2] was -3.26% (inactive); in test [14], -4.34% (inactive). For the same molecule, the max response in [19] was 23.4%; in [6], -5.75%; in [9], 3.57%; in test [10], 5.83% (inactive). Besides, in test [11], the activity change % (negative = inhibition) was 0.0464% (inactive). The Potency result in test [12] and in test [13] was “inactive” each time.
